# Source: PubChem BioAssay (NCI)
# This is part of a sample that, as a whole, favours compounds with a hit. Of some 79,000 tested, about 15% had one in any assay. Unmarked numbers belong to inactive results. Activity calls are given as the source filed them. Cut-off read from the data, not from the text of the source: active = growth inhibition above about 70%; inactive = the rest.
# What was measured:
# [1] = NCI Yeast Anticancer Drug Screen. Data for the rad52 strain (AID 147);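 note: 0% = growth of vehicle-treated control cultures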; conditions: S. cerevisiae rad52 mutant growth inhibition, stronger effect = higher value
# How it was run: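 DNA repair-defective yeast; compound exposure; growth scored against vehicle controls.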
# [2] = NCI Yeast Anticancer Drug Screen. Data for the wt1 strain (AID 149);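 note: 0% = growth of vehicle-treated wt1 cultures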; conditions: S. cerevisiae wt1 strain (SPY 50644) growth inhibition, stronger effect = higher value
# How it was run: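 Each compound is tested on wt1 yeast and the loss of growth versus vehicle gives the inhibition value.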
# [3] = NCI Yeast Anticancer Drug Screen. Data for the rad50EPP+ strain (AID 151);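 note: 0% = growth of vehicle-treated control cultures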; conditions: S. cerevisiae rad50 mutant strain, stronger effect = higher value
# How it was run: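 rad50EPP+ yeast treated with test compounds. Readout: growth vs vehicle control.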
# [4] = NCI Yeast Anticancer Drug Screen. Data for the mgt1 strain (AID 153); conditions: S. cerevisiae mgt1 mutant growth inhibition, stronger effect = higher value
# How it was run: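 Growth inhibition relative to vehicle controls was scored for the mgt1 yeast strain after compound exposure.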
# [5] = NCI Yeast Anticancer Drug Screen. Data for the rad50 strain (AID 155);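 note: 0% = growth of vehicle-only cultures of the same strain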; conditions: S. cerevisiae rad50 strain growth inhibition, stronger effect = higher value
# How it was run: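 Vehicle-treated cultures provide the reference for the growth inhibition reported for compound-exposed, repair-deficient yeast.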
# [6] = NCI Yeast Anticancer Drug Screen. Data for the mec2-1 strain (AID 157); conditions: S. cerevisiae mec2-1 strain, stronger effect = higher value
# How it was run: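 Growth inhibition is read against vehicle-treated controls after compound exposure of the mec2-1 yeast strain, which is defective in DNA damage repair or cell cycle control.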
# [7] = NCI Yeast Anticancer Drug Screen. Data for the sgs1 mgt1 strain (AID 161);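 note: 0% = growth of cultures given vehicle only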; conditions: S. cerevisiae sgs1 mgt1 strain, stronger effect = higher value
# How it was run: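 This yeast growth screen uses a strain with defined DNA-repair lesions; compound-treated growth is compared with vehicle-treated growth.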
# [8] = NCI Yeast Anticancer Drug Screen. Data for the CLN2oe strain (AID 163);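 note: 0% = growth of vehicle-only control cultures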; conditions: S. cerevisiae CLN2oe strain, stronger effect = higher value
# How it was run: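 Compound-treated yeast; growth vs vehicle ctrl = % inhibition. Genetically altered strain (cell-cycle control).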
# [9] = NCI Yeast Anticancer Drug Screen. Data for the cln2 rad14 strain (AID 165);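 note: 0% = growth equal to vehicle treated cultures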; conditions: S. cerevisiae cln2 rad14 strain, stronger effect = higher value
# How it was run: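 Growth inhibition, relative to vehicle-treated controls, is the read-out. The test organism is a yeast strain with defined genetic alterations, cln2 rad14.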
# [10] = NCI Yeast Anticancer Drug Screen. Data for the bub3 strain (AID 167); conditions: S. cerevisiae bub3 mutant strain, stronger effect = higher value
# How it was run: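 Mutant yeast screening strain plus compound; vehicle-treated cultures serve as the 0% inhibition reference.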
# [11] = NCI Yeast Anticancer Drug Screen. Data for the wt2 strain (AID 169); conditions: S. cerevisiae wt2 strain growth inhibition, stronger effect = higher value
# How it was run: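 Compound exposure of yeast; growth compared with vehicle controls; inhibition reported.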
# [12] = NCI Yeast Anticancer Drug Screen. Data for the mlh1 strain (AID 171);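 note: 0% = growth of vehicle-treated control cultures of the same strain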; conditions: S. cerevisiae mlh1 strain growth inhibition, stronger effect = higher value
# How it was run: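 Compounds are applied to a genetically altered yeast strain, and its growth is compared with that of vehicle-treated cultures to give percent inhibition.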
# [13] = NCI Yeast Anticancer Drug Screen. Data for the sgs1 strain (AID 173);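 note: 0% = growth of vehicle-only control cultures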; conditions: S. cerevisiae sgs1 mutant, stronger effect = higher value
# How it was run: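 Compounds applied to genetically altered yeast; growth compared with vehicle-treated cultures to give % inhibition.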
# [14] = NCI Yeast Anticancer Drug Screen. Data for the mlh1 rad18 strain (AID 175); conditions: S. cerevisiae mlh1 rad18 strain growth inhibition, stronger effect = higher value
# How it was run: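 Cells of a genetically altered yeast strain, deficient in DNA damage repair, were treated with compound. Their growth was then compared with that of vehicle-treated cultures to give inhibition.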
# [15] = NCI Yeast Anticancer Drug Screen. Data for the rad18 strain (AID 177); conditions: S. cerevisiae rad18 mutant growth inhibition, stronger effect = higher value
# How it was run: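 Compounds are applied to a repair-deficient yeast strain, and growth is compared with that of vehicle-treated cultures to give percent inhibition.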
# [16] = NCI Yeast Anticancer Drug Screen. Data for the rad14 strain (AID 159);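 note: 0% = growth of vehicle-treated control cultures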; conditions: S. cerevisiae rad14 strain growth inhibition, stronger effect = higher value
# How it was run: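 Inhibition of growth is reported for a repair-deficient yeast mutant following compound treatment, calculated relative to cultures that received vehicle.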
# [17] = at 5.0 µM (retest, dose inferred, filed as 0.5)
# [18] = at 50.0 µM (retest, dose inferred, filed as 5.0)
structure (smiles),measurement,setting,value
[N-]=[N+]=NC1=C(c2ccccn2)C(=O)c2cccc3cccc1c23,growth inhibition,[1]; at 1.2 µM,2%
same,growth inhibition,[1]; at 3.7 µM,4%
same,growth inhibition,[1]; at 11.0 µM,24%
same,growth inhibition,[1]; at 33.0 µM,50%
same,growth inhibition,[1]; at 100.0 µM,75% (active)
same,growth inhibition,[2]; at 1.2 µM,2%
same,growth inhibition,[2]; at 3.7 µM,4%
same,growth inhibition,[2]; at 11.0 µM,5%
same,growth inhibition,[2]; at 33.0 µM,14%
same,growth inhibition,[2]; at 100.0 µM,34%
same,growth inhibition,[3]; at 1.2 µM,9%
same,growth inhibition,[3]; at 3.7 µM,16%
same,growth inhibition,[3]; at 11.0 µM,31%
same,growth inhibition,[3]; at 33.0 µM,74% (active)
same,growth inhibition,[3]; at 100.0 µM,93% (active)
same,growth inhibition,[4]; at 1.2 µM,-3%
same,growth inhibition,[4]; at 3.7 µM,-1%
same,growth inhibition,[4]; at 11.0 µM,19%
same,growth inhibition,[4]; at 33.0 µM,10%
same,growth inhibition,[4]; at 100.0 µM,41%
same,growth inhibition,[5]; at 1.2 µM,2%
same,growth inhibition,[5]; at 3.7 µM,3%
same,growth inhibition,[5]; [17],7%
same,growth inhibition,[5]; at 11.0 µM,5%
same,growth inhibition,[5]; at 33.0 µM,53%
same,growth inhibition,[5]; [18],71% (active)
same,growth inhibition,[5]; at 50.0 µM,67.2%
same,growth inhibition,[5]; at 100.0 µM,71% (active)
same,growth inhibition,[6]; at 1.2 µM,5%
same,growth inhibition,[6]; at 3.7 µM,7%
same,growth inhibition,[6]; [17],-5%
same,growth inhibition,[6]; at 11.0 µM,14%
same,growth inhibition,[6]; at 33.0 µM,37%
same,growth inhibition,[6]; [18],40%
same,growth inhibition,[6]; at 50.0 µM,63.8%
same,growth inhibition,[6]; at 100.0 µM,61%
same,growth inhibition,[7]; [17],-7%
same,growth inhibition,[7]; [18],28%
same,growth inhibition,[7]; at 50.0 µM,71.4% (active)
same,growth inhibition,[8]; at 1.2 µM,-3%
same,growth inhibition,[8]; at 3.7 µM,1%
same,growth inhibition,[8]; at 11.0 µM,5%
same,growth inhibition,[8]; at 33.0 µM,35%
same,growth inhibition,[8]; at 100.0 µM,74% (active)
same,growth inhibition,[9]; [17],38%
same,growth inhibition,[9]; [18],31%
same,growth inhibition,[9]; at 50.0 µM,67%
same,growth inhibition,[10]; at 1.2 µM,-1%
same,growth inhibition,[10]; at 3.7 µM,4%
same,growth inhibition,[10]; [17],-11%
same,growth inhibition,[10]; at 11.0 µM,18%
same,growth inhibition,[10]; at 33.0 µM,24%
same,growth inhibition,[10]; [18],59%
same,growth inhibition,[10]; at 50.0 µM,69.6%
same,growth inhibition,[10]; at 100.0 µM,61%
same,growth inhibition,[11]; at 1.2 µM,-1%
same,growth inhibition,[11]; at 3.7 µM,-1%
same,growth inhibition,[11]; at 11.0 µM,5%
same,growth inhibition,[11]; at 33.0 µM,26%
same,growth inhibition,[11]; at 100.0 µM,63%
same,growth inhibition,[12]; at 1.2 µM,4%
same,growth inhibition,[12]; at 3.7 µM,-2%
same,growth inhibition,[12]; at 11.0 µM,7%
same,growth inhibition,[12]; at 33.0 µM,19%
same,growth inhibition,[12]; at 100.0 µM,42%
same,growth inhibition,[13]; at 1.2 µM,-2%
same,growth inhibition,[13]; at 3.7 µM,1%
same,growth inhibition,[13]; at 11.0 µM,6%
same,growth inhibition,[13]; at 33.0 µM,37%
same,growth inhibition,[13]; at 100.0 µM,67%
same,growth inhibition,[14]; [17],4%
same,growth inhibition,[14]; [18],52%
same,growth inhibition,[14]; at 50.0 µM,59%
same,growth inhibition,[15]; at 1.2 µM,0%
same,growth inhibition,[15]; at 3.7 µM,6%
same,growth inhibition,[15]; at 11.0 µM,12%
same,growth inhibition,[15]; at 33.0 µM,58%
same,growth inhibition,[15]; at 100.0 µM,85% (active)
O=C(Cc1csc2[n+]1C(=O)/C(=C/c1ccc(Cl)cc1)S2)Nc1ccccc1,growth inhibition,[1]; at 1.2 µM,15%
same,growth inhibition,[1]; at 3.7 µM,4%
same,growth inhibition,[1]; at 11.0 µM,20%
same,growth inhibition,[1]; at 33.0 µM,49%
same,growth inhibition,[1]; at 100.0 µM,87% (active)
same,growth inhibition,[2]; at 1.2 µM,-84%
same,growth inhibition,[2]; at 3.7 µM,-1%
same,growth inhibition,[2]; at 11.0 µM,0%
same,growth inhibition,[2]; at 33.0 µM,16%
same,growth inhibition,[2]; at 100.0 µM,60%
same,growth inhibition,[3]; at 1.2 µM,2%
same,growth inhibition,[3]; at 3.7 µM,8%
same,growth inhibition,[3]; at 11.0 µM,34%
same,growth inhibition,[3]; at 33.0 µM,65%
same,growth inhibition,[3]; at 100.0 µM,75% (active)
same,growth inhibition,[5]; at 1.2 µM,-2%
same,growth inhibition,[5]; at 3.7 µM,1%
same,growth inhibition,[5]; [17],24%
same,growth inhibition,[5]; at 11.0 µM,9%
same,growth inhibition,[5]; at 33.0 µM,43%
same,growth inhibition,[5]; [18],98% (active)
same,growth inhibition,[5]; at 50.0 µM,98.5% (active)
same,growth inhibition,[5]; at 100.0 µM,78% (active)
same,growth inhibition,[6]; at 1.2 µM,-3%
same,growth inhibition,[6]; at 3.7 µM,5%
same,growth inhibition,[6]; [17],25%
same,growth inhibition,[6]; at 11.0 µM,13%
same,growth inhibition,[6]; at 33.0 µM,39%
same,growth inhibition,[6]; [18],99% (active)
same,growth inhibition,[6]; at 50.0 µM,98.8% (active)
same,growth inhibition,[6]; at 100.0 µM,62%
same,growth inhibition,[16]; at 1.2 µM,0%
same,growth inhibition,[16]; at 3.7 µM,4%
same,growth inhibition,[16]; at 11.0 µM,10%
same,growth inhibition,[16]; at 33.0 µM,33%
same,growth inhibition,[16]; at 100.0 µM,69%
same,growth inhibition,[7]; [17],2%
same,growth inhibition,[7]; [18],96% (active)
same,growth inhibition,[7]; at 50.0 µM,98.9% (active)
same,growth inhibition,[8]; at 1.2 µM,-6%
same,growth inhibition,[8]; at 3.7 µM,-14%
same,growth inhibition,[8]; at 11.0 µM,-12%
same,growth inhibition,[8]; at 33.0 µM,8%
same,growth inhibition,[8]; at 100.0 µM,47%
same,growth inhibition,[9]; [17],42%
same,growth inhibition,[9]; [18],98% (active)
same,growth inhibition,[9]; at 50.0 µM,98.5% (active)
same,growth inhibition,[10]; at 1.2 µM,-8%
same,growth inhibition,[10]; at 3.7 µM,-8%
same,growth inhibition,[10]; [17],97% (active)
same,growth inhibition,[10]; at 11.0 µM,-7%
same,growth inhibition,[10]; at 33.0 µM,11%
same,growth inhibition,[10]; [18],99% (active)
same,growth inhibition,[10]; at 50.0 µM,98.8% (active)
same,growth inhibition,[10]; at 100.0 µM,12%
same,growth inhibition,[11]; at 1.2 µM,-3%
same,growth inhibition,[11]; at 3.7 µM,-3%
same,growth inhibition,[11]; at 11.0 µM,7%
same,growth inhibition,[11]; at 33.0 µM,60%
same,growth inhibition,[11]; at 100.0 µM,82% (active)
same,growth inhibition,[12]; at 1.2 µM,-1%
same,growth inhibition,[12]; at 3.7 µM,1%
same,growth inhibition,[12]; at 11.0 µM,8%
same,growth inhibition,[12]; at 33.0 µM,52%
same,growth inhibition,[12]; at 100.0 µM,75% (active)
same,growth inhibition,[13]; at 1.2 µM,2%
same,growth inhibition,[13]; at 3.7 µM,11%
same,growth inhibition,[13]; at 11.0 µM,32%
same,growth inhibition,[13]; at 33.0 µM,72% (active)
same,growth inhibition,[13]; at 100.0 µM,89% (active)
same,growth inhibition,[14]; [17],20%
same,growth inhibition,[14]; [18],98% (active)
same,growth inhibition,[14]; at 50.0 µM,98.3% (active)
same,growth inhibition,[15]; at 1.2 µM,0%
same,growth inhibition,[15]; at 3.7 µM,5%
same,growth inhibition,[15]; at 11.0 µM,21%
same,growth inhibition,[15]; at 33.0 µM,56%
same,growth inhibition,[15]; at 100.0 µM,69%
